Source: PubChem BioAssay (Tox21)
Inconclusive results are not listed. Active and inactive are the calls of the source. The call rests on the fitted dose curve.

Tests used:
[1] = target: Acetylcholinesterase (Homo sapiens) (UniProt P22303); experiment: Acetylcholinesterase (AChE) small molecule antagonists: colormetric cell-based qHTS assay (AID 1347395); further: nearly all actives have a fitted effect of over 30% in size
In short: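 SH-SY5Y cells attached overnight, exposed to compound 30 min at 37 C, then given DTNB/acetylthiocholine; after 90 min at 37 C, colorimetric thiocholine read gives cellular AChE activity.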

[2] = target: Acetylcholinesterase (Homo sapiens) (UniProt P22303); experiment: Acetylcholinesterase (AChE) small molecule antagonists: enzyme-based qHTS assay (AID 1347397); conditions: Potency: AChE enzyme activity inhibition; outcome: AChE enzyme activity inhibition; further: nearly all actives have a fitted effect of over 55% in size
In short: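 Recombinant human AChE, dispensed at 50 mU/mL, was preincubated with Tox21 10K compounds or DMSO vehicle for 30 min at room temperature. DTNB plus acetylthiocholine was then added, and thiocholine was measured colorimetrically after a further 10 min.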

[3] = target: Acetylcholinesterase (Homo sapiens) (UniProt P22303); experiment: Acetylcholinesterase (AChE) small molecule antagonists: fluorescence cell-based qHTS assay (AID 1347398); conditions: Potency: AChE activity; outcome: AChE activity; further: nearly all actives have a fitted effect of over 50% in size
In short: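 Human SH-SY5Y cells were plated overnight at 37 C, exposed to compound for 30 min at 37 C, 5% CO2, then given acetylthiocholine plus Thiolite Green for 40 min at room temperature; thiocholine fluorescence (Ex/Em 490/520 nm) reports endogenous AChE activity.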

[4] = target: Acetylcholinesterase (Homo sapiens) (UniProt P22303); experiment: Acetylcholinesterase (AChE) small molecule antagonists: enzyme-based qHTS assay with human liver microsomes (AID 1347399); conditions: Potency: qHTS inhibition; outcome: qHTS inhibition; further: nearly all actives have a fitted effect of over 60% in size
In short: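 Recombinant human AChE (50 mU/mL in the enzyme mix) and human liver microsomes (0.25 mg/mL final) were preincubated with compound and NADPH (0.25 mg/mL final) for 30 min at 37 C. Acetylthiocholine/DTNB was then added; thiocholine was read colorimetrically after 10 min at room temperature.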
On the % scale 0 is the no-effect control and ±100 the full control effect.

Sequence of Acetylcholinesterase (Homo sapiens) (P22303 whole entry, looked up): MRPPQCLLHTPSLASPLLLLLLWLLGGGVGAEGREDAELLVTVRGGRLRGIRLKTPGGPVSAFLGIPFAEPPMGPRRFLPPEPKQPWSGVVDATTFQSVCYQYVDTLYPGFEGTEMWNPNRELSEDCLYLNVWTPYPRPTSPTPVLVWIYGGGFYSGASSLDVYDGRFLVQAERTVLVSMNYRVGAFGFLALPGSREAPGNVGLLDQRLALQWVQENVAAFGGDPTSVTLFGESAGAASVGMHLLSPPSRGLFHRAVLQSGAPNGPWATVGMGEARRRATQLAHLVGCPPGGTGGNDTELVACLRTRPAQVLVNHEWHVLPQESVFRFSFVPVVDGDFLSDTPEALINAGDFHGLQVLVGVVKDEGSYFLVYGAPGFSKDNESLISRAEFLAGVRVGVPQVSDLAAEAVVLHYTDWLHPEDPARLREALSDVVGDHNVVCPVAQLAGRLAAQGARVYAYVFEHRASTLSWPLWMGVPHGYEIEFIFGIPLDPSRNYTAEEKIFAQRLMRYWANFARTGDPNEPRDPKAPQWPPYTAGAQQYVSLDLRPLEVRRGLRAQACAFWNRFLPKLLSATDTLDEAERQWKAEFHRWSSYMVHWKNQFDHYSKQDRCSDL

CCc1cccc(CC)c1N(COC)C(=O)CS(=O)(=O)O
inactive: Potency [1] | Potency [2] | Potency [3] | Potency [4]

CC1(C)[C@H]2CC[C@]1(C)C(=O)C2
inactive: Potency [1] | Potency [2] | Potency [3] | Potency [4]

CCc1cccc2c(CCO)c[nH]c12
inactive: Potency [1] | Potency [2] | Potency [3] | Potency [4]

CC(C)OC(=O)CCCCC(=O)OC(C)C
inactive: Potency [1] | Potency [2] | Potency [3] | Potency [4]

CCOCCOCCOCC
inactive: Potency [1] | Potency [2] | Potency [3] | Potency [4]

CCCCCCCCCCCc1ccccc1
inactive: Potency [1] | Potency [2] | Potency [3] | Potency [4]

CC(C)(C)CC(C)(C)c1ccc(Nc2ccc(C(C)(C)CC(C)(C)C)cc2)cc1
inactive: activity, negative = inhibition [1] -3.03% [at 10.5 µM] | activity change, negative = inhibition [2] -6.81% [at 10.5 µM] | activity change, negative = inhibition [3] -4.09% [at 10.5 µM] | activity change, negative = inhibition [4] 0.323% [at 10.5 µM]

CCCOC(=O)CC
inactive: Potency [1] | Potency [2] | Potency [3] | Potency [4]

CC(C)c1ccc2ncccc2c1
inactive: Potency [1] | Potency [2] | Potency [3] | Potency [4]

Cc1c(C)c2c(c(C)c1O)CCC(C)(COc1ccc(CC3SC(=O)NC3=O)cc1)O2 (stereo not given)
inactive: Potency [1] | Potency [2] | Potency [3] | Potency [4]

C=C(C)[C@@H]1CCC2=CC(=O)C[C@@H](C)[C@]2(C)C1
inactive: Potency [1] | Potency [2] | Potency [3] | Potency [4]

CCCCCCCCCCCC(=O)OC
inactive: Potency [1] | Potency [2] | Potency [3] | Potency [4]

c1ccc2c(c1)Cc1ccccc1-2
inactive: Potency [1] | Potency [2] | Potency [3] | Potency [4]

CCCCC(CC)C(=O)O (stereo not given)
inactive: Potency [1] | Potency [2] | Potency [3] | Potency [4]

O=C(NS(=O)(=O)/C=C/c1ccccc1)c1ccc(F)cc1Cl
inactive: Potency [1] | Potency [2] | Potency [3] | Potency [4]

O=C(Nc1ccc([N+](=O)[O-])cc1Cl)c1cc(Cl)ccc1O
inactive: Potency [1] | Potency [2] | Potency [3] | Potency [4]

CCC1(C)CC(=O)NC1=O (stereo not given)
inactive: Potency [1] | Potency [2] | Potency [3] | Potency [4]

CCCn1cnc2c1c(=O)n(CCCCC(C)=O)c(=O)n2C
inactive: Potency [1] | Potency [2] | Potency [3] | Potency [4]

NC(=O)NS(=O)(=O)c1ccc(N)cc1
inactive: Potency [1] | Potency [2] | Potency [3] | Potency [4]

CC(C)(C)CC(C)(C)N
inactive: Potency [1] | Potency [2] | Potency [3] | Potency [4]

N=c1nc(N2CCCCC2)cc(N)n1O
inactive: Potency [1] | Potency [2] | Potency [3] | Potency [4]

CC1=CC[C@H](CC=O)C1(C)C
inactive: Potency [1] | Potency [2] | Potency [3] | Potency [4]

C[C@](N)(Cc1ccc(O)c(O)c1)C(=O)O
inactive: Potency [1] | Potency [2] | Potency [3] | Potency [4]

CCOC(=O)CCC(=O)OCC
inactive: Potency [1] | Potency [2] | Potency [3] | Potency [4]

COC(=O)/C=C(\C)CCC=C(C)C
inactive: Potency [1] | Potency [2] | Potency [3] | Potency [4]

NC[C@H]1O[C@H](O[C@H]2[C@H](O[C@@H]3O[C@H](CO)[C@@H](O)[C@H]3O)C(O)[C@H](N)C[C@@H]2N)[C@H](N)[C@@H](O)[C@@H]1O (stereo not given in full)
inactive: activity, negative = inhibition [1] -1.41% [at 10.5 µM] | activity change, negative = inhibition [2] 0.757% [at 10.5 µM] | activity change, negative = inhibition [3] 8.04% [at 10.5 µM] | activity change, negative = inhibition [4] -2.19% [at 10.5 µM]

CCCCN(CCC(=O)OCC)C(C)=O
inactive: Potency [1] | Potency [2] | Potency [3] | Potency [4]

CC(C)(C)c1ccc(C(=O)CCCCl)cc1
inactive: Potency [1] | Potency [2] | Potency [3] | Potency [4]

O=C(O)Cn1c(=O)n(Cc2ccc(Br)cc2F)c(=O)c2ccc(Cl)cc21
inactive: Potency [1] | Potency [2] | Potency [3] | Potency [4]

O=C(O)P(=O)(O)O
inactive: Potency [1] | Potency [2] | Potency [3] | Potency [4]

CCOc1c(N2CCOCC2)cnn(C)c1=O
inactive: Potency [1] | Potency [2] | Potency [3] | Potency [4]

Cc1ccccc1N=C(N)Nc1ccccc1C
inactive: Potency [1] | Potency [2] | Potency [3] | Potency [4]

O=C(O)c1cccc(C(=O)O)c1
inactive: Potency [1] | Potency [2] | Potency [3] | Potency [4]

C[C@H]1[C@@H](c2ccccc2)NC(=O)N1C
inactive: Potency [1] | Potency [2] | Potency [3] | Potency [4]

Cc1ccc(Br)cc1
inactive: Potency [1] | Potency [2] | Potency [3] | Potency [4]

CCC(=O)CC(C)CC (stereo not given)
inactive: activity, negative = inhibition [1] -0.199% [at 0.435 µM] | activity change, negative = inhibition [2] 1.36% [at 0.435 µM] | activity change, negative = inhibition [3] 1.06% [at 0.439 µM] | activity change, negative = inhibition [4] 0% [at 0.435 µM]

CC(=O)CC(=O)Nc1ccc(S(=O)(=O)O)cc1
inactive: Potency [1] | Potency [2] | Potency [3] | Potency [4]

CCC(C)C=O (stereo not given)
inactive: Potency [1] | Potency [2] | Potency [3] | Potency [4]

CCC(C(=O)OCCN1CCOC(c2ccccc2)C1C)c1ccccc1 (stereo not given)
inactive: Potency [1] | Potency [2] | Potency [3] | Potency [4]

CC/C=C\C#N
inactive: Potency [1] | Potency [2] | Potency [3] | Potency [4]

COC(=O)NN
inactive: Potency [1] | Potency [2] | Potency [3] | Potency [4]

O=C1CCCCCCCCCCCCCC1
inactive: Potency [1] | Potency [2] | Potency [3] | Potency [4]

O=C(O)CCS
inactive: Potency [1] | Potency [2] | Potency [3] | Potency [4]

Cc1c(Nc2ncccc2C(=O)O)cccc1C(F)(F)F
inactive: Potency [1] | Potency [2] | Potency [3] | Potency [4]

O=C(O)Cc1cn(-c2ccccc2)nc1-c1ccc(Cl)cc1
inactive: Potency [1] | Potency [2] | Potency [3] | Potency [4]

CCCOCCC
inactive: Potency [1] | Potency [2] | Potency [3] | Potency [4]

C[Si]1(C)O[Si](C)(C)O[Si](C)(C)O[Si](C)(C)O[Si](C)(C)O1
inactive: Potency [1] | Potency [2] | Potency [3] | Potency [4]

O=C(O)Cc1cc(I)c(Oc2cc(I)c(O)c(I)c2)c(I)c1
inactive: Potency [1] | Potency [2] | Potency [3] | Potency [4]

CCCCC(=O)O[C@]1(C(=O)CO)[C@@H](C)C[C@H]2[C@@H]3CCC4=CC(=O)C=C[C@]4(C)[C@@]3(F)[C@@H](O)C[C@@]21C
inactive: Potency [1] | Potency [2] | Potency [3] | Potency [4]

CCNC(=O)/C=C/c1cccc(Br)c1
inactive: Potency [1] | Potency [2] | Potency [3] | Potency [4]

CCC(CC)Nc1ccc(C)c(C)c1
inactive: Potency [1] | Potency [2] | Potency [3] | Potency [4]

CC(=O)OCc1ccc2c(c1)OCO2
inactive: Potency [1] | Potency [2] | Potency [3] | Potency [4]

CC(C)[C@@H]1CC[C@@H](C)CC1=O
inactive: Potency [1] | Potency [2] | Potency [3] | Potency [4]

Oc1ccc(C(c2ccc(O)cc2)C(Cl)(Cl)Cl)cc1
inactive: Potency [1] | Potency [2] | Potency [3] | Potency [4]

COc1ccc(Br)c(C)c1
inactive: Potency [1] | Potency [2] | Potency [3] | Potency [4]

COC(=O)C1CCC(C(=O)OC)CC1 (stereo not given)
inactive: Potency [1] | Potency [2] | Potency [3] | Potency [4]

O=C(Nc1ccccc1)OCC(CN1CCCCC1)OC(=O)Nc1ccccc1 (stereo not given)
inactive: Potency [1] | Potency [2] | Potency [3] | Potency [4]

CC#C[C@]1(O)CC[C@H]2[C@@H]3CCC4=CC(=O)CCC4=C3[C@@H](c3ccc(N(C)C)cc3)C[C@@]21C
inactive: Potency [1] | Potency [2] | Potency [3] | Potency [4]

CC[C@H](C)COC(=O)/C=C/c1ccc(N=Cc2ccc(OC)cc2)cc1
inactive: Potency [1] | Potency [2] | Potency [3] | Potency [4]

Nc1ccc2c(c1)C(=O)c1ccccc1C2=O
inactive: Potency [1] | Potency [2] | Potency [3] | Potency [4]

C[C@@H](Oc1ccc(CNC(=O)c2cccnc2Oc2ccc3c(c2)OCO3)c(F)c1)C(=O)O
inactive: Potency [1] | Potency [2] | Potency [3] | Potency [4]

Cc1cccc(Nc2ccncc2S(=O)(=O)NC(=O)NC(C)C)c1
inactive: Potency [1] | Potency [2] | Potency [3] | Potency [4]

CC(=O)O[C@H](CC(=O)[O-])C[N+](C)(C)C
inactive: Potency [1] | Potency [2] | Potency [3] | Potency [4]

c1ccc2sc(SSN3CCOCC3)nc2c1
inactive: Potency [1] | Potency [2] | Potency [3] | Potency [4]

CC(O)COc1ccccc1 (stereo not given)
inactive: Potency [1] | Potency [2] | Potency [3] | Potency [4]

O=C(O)CCSCCC(=O)O
inactive: Potency [1] | Potency [2] | Potency [3] | Potency [4]

C=C(C)C1CCC(C)CC1O (stereo not given)
inactive: Potency [1] | Potency [2] | Potency [3] | Potency [4]

C=CCCCCCCCCC(=O)OCC
inactive: Potency [1] | Potency [2] | Potency [3] | Potency [4]

CCCCN(CCCC)CCC(O)c1cc2c(Cl)cc(Cl)cc2c2cc(C(F)(F)F)ccc12 (stereo not given)
inactive: Potency [1] | Potency [2] | Potency [3] | Potency [4]

O=C(NCc1ncc(C(F)(F)F)cc1Cl)c1c(Cl)cccc1Cl
inactive: Potency [1] | Potency [2] | Potency [3] | Potency [4]

ClC/C=C\CCl
inactive: Potency [1] | Potency [2] | Potency [3] | Potency [4]

C[C@@H]1CC(=O)NN=C1c1ccc(NN=C(C#N)C#N)cc1
inactive: Potency [1] | Potency [2] | Potency [3] | Potency [4]

C[C@]12C(=O)OC(=O)[C@H]1[C@H]1C=C[C@@H]2C1
inactive: Potency [1] | Potency [2] | Potency [3] | Potency [4]

C[C@](N)(Cc1ccc(O)cc1)C(=O)O
inactive: activity, negative = inhibition [1] -0.0506% [at 10.5 µM] | activity change, negative = inhibition [2] 0.139% [at 10.5 µM] | activity change, negative = inhibition [3] 3.21% [at 10.5 µM] | activity change, negative = inhibition [4] -2.1% [at 10.5 µM]

O=S(=O)(Oc1ccc(Cl)cc1Cl)c1ccccc1
inactive: Potency [1] | Potency [2] | Potency [3] | Potency [4]
